This is part of a sample that, as a whole, favours compounds with a hit. Of some 83,000 tested, about 20% had one in any assay.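 Cell lines were cultured in 96-well plates, exposed to a single compound concentration, and assessed for percent growth 48 hours later.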 A number with no mark means an inactive call. Activity calls are given as the source filed them. The calls were made as follows: active = growth percent below 10; inactive = the rest.
tested on: IGROV1 ovarian; assay: NCI-60 one-dose screen, 48 h (100 = growth as untreated, 0 = no growth, -100 = all killed); settings: 10 µM unless noted

Going from `O=C(Nc1ccccc1)Oc1cccc2cccnc12` to `Oc1cccc(Nc2nc(-c3ccccn3)cs2)c1`, the growth rises from 20.4% to 100%.

First: O=c1[nH]c(-c2ccccn2)nc2sc3c(c12)CCCCCC3
Second: Cc1nn(-c2ccccc2)c2nc3nc4c(c(N)c3c(-c3ccc(Cl)cc3)c12)CCC4
The growth of the first is lower: 42.4% for the first, 84.5% for the second.

Compared with `CC(=O)N(CC(O)CO)c1c(I)c(C(=O)NCCO)c(I)c(C(=O)NCC(O)CO)c1I` (centres undefined), `Cn1cc(C(=O)NCCC(=N)N)cc1NC(=O)CN=C(N)N` is higher in growth: 103% for the first, 106% for the second.

First: COc1ccc(-c2nc3sc(C)nn3c2-c2nc3cc(C)c(C)cc3[nH]2)cc1
Second: COc1ccc2nc(-n3nc(C)cc3C)c(-n3nc(C)cc3C)nc2c1
The growth of the first is lower: 98.4% for the first, 113% for the second.

Compared with `O=C(C[Si](CC(=O)c1cccc(C(F)(F)F)c1)CC(=O)c1cccc(C(F)(F)F)c1)c1cccc(C(F)(F)F)c1`, `FC(F)(F)c1cc(CNc2ncc(Br)c(Cl)n2)cc(C(F)(F)F)c1` is higher in growth: 48.3% for the first, 91.7% for the second.

First: Cc1ccc(C2SCC(=O)N2NC(=O)c2[nH]c3ccc(F)cc3c2-c2ccccc2)cc1 (centres undefined)
Second: COc1ccc(OC2=C(C#N)C(=N)N3c4ccccc4Sc4ccccc4C3N2)cc1 (centres undefined)
The growth of the first is higher: 88.4% for the first, 63% for the second.

First: O=C1/C(=C/c2ccc(Oc3ccccc3)cc2)N=C(c2ccccc2)N1CCc1cccs1
Second: COc1ccc(Nc2[nH]n(C3=Nc4ccccc4Sc4ccccc43)c(=O)c2C#N)cc1
The growth of the first is higher: 71.5% for the first, 55.1% for the second.

Compared with `CCCCc1ccc(C(O)(CCN2CC3CCC(CC3)C2)c2ccccc2)cc1` (centres undefined), `CCCCc1ccc(NC(=O)C(F)(F)F)cc1` is higher in growth: 95.2% for the first, 113% for the second.

First: CC(C)NCC(O)COc1ccc(CCOCC2CC2)cc1 (centres undefined)
Second: CCOc1ccc(-c2cnnn2-c2nonc2-n2cccc2)cc1
The growth of the first is higher: 113% for the first, 36.5% for the second.

First: O=C(O)CCN1CCN(c2cccc(Cl)c2)CC1
Second: O=C1C(Cl)=C(NCCCN2CCOCC2)C(=O)c2ccccc21
The growth of the first is higher: 105% for the first, 56.4% for the second.

Going from `CCCCC(CCCC)(S(=O)(=O)CC)S(=O)(=O)CC` to `CCN(CC)CCCNc1ccc(C)c2sc3ccccc3c(=O)c12`, the growth falls from 104% to 51.9%.

Going from `COc1ccc(/C=C2\CN(Cc3cn(CCCNc4ccnc5cc(Cl)ccc45)nn3)C/C(=C\c3ccc(OC)cc3)C2=O)cc1` to `Cn1c2c(cc(S(=O)(=O)c3ccccc3)c1=O)CCc1c-2cnn1-c1cccc(Cl)c1`, the growth rises from 65% to 97.5%.

Compared with `COc1ccc(-c2csc3c2-n2cccc2C3=O)cc1O`, `O=C1CC(c2ccsc2)c2snc(-c3ccc(Cl)cc3)c2N1` (centres undefined) is higher in growth: 20.3% for the first, 40.7% for the second.

Going from `O=C1OCC2=C1C(c1ccc3c(c1)OCO3)CC(=O)N2c1cccc(Cl)c1` (centres undefined) to `O=c1onc(-c2ccccc2)c2ccccc12`, the growth rises from 104% to 113%.

Compared with `C[C@@H](Oc1cc(-c2cnn(C3CC4(CNC4)C3)c2)cnc1N)c1c(Cl)ccc(F)c1Cl`, `O=c1nc(NO)[nH]c(=O)n1Cc1ccc(F)cc1` is higher in growth: 64.2% for the first, 97.3% for the second.

Going from `COc1ncnc2c1ncn2C/C(Br)=C(\Br)CCl` to `CCOC(=O)C(CC(c1ccccc1)N1CCCCC1)[N+](=O)[O-]` (centres undefined), the growth rises from 11.5% to 76.3%.

Compound `Cc1cc(=O)c2c(C)ccc(C)c2[nH]1` has a growth of 103%.

`CCCCCCCCCCCCSC1=CC(=O)C=CC1=O` was tested, and the growth was -26.6% (active).
For `COc1cc(CNCCCN2C(=O)c3ccc4c5c(ccc(c35)C2=O)C(=O)N(CCCNCc2cc(OC)c(OC)c(OC)c2)C4=O)cc(OC)c1OC`, the growth was -51.2% (active).
With `COc1cc2nc(N3CCC[C@H](NC4=CC(=O)c5ccccc5C4=O)C3)nc(N)c2cc1OC` the growth was -81.6% (active).
With `CC1SC(c2ccc(Cl)cc2)N(CCc2cccs2)C1=O` (centres undefined) the growth was 4.04% (active).

tested on: OVCAR-3 ovarian; assay: as above; settings: 10 µM unless noted

For `O=C(Nc1ccccc1)Oc1cccc2cccnc12`, the growth was -19.4% (active).
In the case of `COc1cc(CNCCCN2C(=O)c3ccc4c5c(ccc(c35)C2=O)C(=O)N(CCCNCc2cc(OC)c(OC)c(OC)c2)C4=O)cc(OC)c1OC`, the growth is reported as -27.7% (active).
`CCOc1ccc(-c2cnnn2-c2nonc2-n2cccc2)cc1` was tested, and the growth was -37.1% (active).
With `COc1ccc(-c2csc3c2-n2cccc2C3=O)cc1O` the growth was -38.7% (active).
For `COc1cc2nc(N3CCC[C@H](NC4=CC(=O)c5ccccc5C4=O)C3)nc(N)c2cc1OC`, the growth was -57.7% (active).
In the case of `CC1SC(c2ccc(Cl)cc2)N(CCc2cccs2)C1=O` (centres undefined), the growth is reported as -30.3% (active).
`COc1ncnc2c1ncn2C/C(Br)=C(\Br)CCl` was tested, and the growth was -94.2% (active).
With `O=C1CC(c2ccsc2)c2snc(-c3ccc(Cl)cc3)c2N1` (centres undefined) the growth was -14% (active).

First: O=c1[nH]c(-c2ccccn2)nc2sc3c(c12)CCCCCC3
Second: Oc1cccc(Nc2nc(-c3ccccn3)cs2)c1
The growth of the first is lower: 54.7% for the first, 119% for the second.

Compared with `CC(=O)N(CC(O)CO)c1c(I)c(C(=O)NCCO)c(I)c(C(=O)NCC(O)CO)c1I` (centres undefined), `Cn1cc(C(=O)NCCC(=N)N)cc1NC(=O)CN=C(N)N` is higher in growth: 107% for the first, 112% for the second.

Compared with `COc1ccc(-c2nc3sc(C)nn3c2-c2nc3cc(C)c(C)cc3[nH]2)cc1`, `COc1ccc2nc(-n3nc(C)cc3C)c(-n3nc(C)cc3C)nc2c1` is higher in growth: 104% for the first, 126% for the second.

Going from `O=C(C[Si](CC(=O)c1cccc(C(F)(F)F)c1)CC(=O)c1cccc(C(F)(F)F)c1)c1cccc(C(F)(F)F)c1` to `FC(F)(F)c1cc(CNc2ncc(Br)c(Cl)n2)cc(C(F)(F)F)c1`, the growth rises from 37.8% to 120%.

First: Cc1ccc(C2SCC(=O)N2NC(=O)c2[nH]c3ccc(F)cc3c2-c2ccccc2)cc1 (centres undefined)
Second: COc1ccc(OC2=C(C#N)C(=N)N3c4ccccc4Sc4ccccc4C3N2)cc1 (centres undefined)
The growth of the first is lower: 92% for the first, 92.1% for the second.

Compared with `CCCCCCCCCCCCSC1=CC(=O)C=CC1=O`, `CCCCC(CCCC)(S(=O)(=O)CC)S(=O)(=O)CC` is higher in growth: 73.2% for the first, 105% for the second.

Going from `O=C1/C(=C/c2ccc(Oc3ccccc3)cc2)N=C(c2ccccc2)N1CCc1cccs1` to `COc1ccc(Nc2[nH]n(C3=Nc4ccccc4Sc4ccccc43)c(=O)c2C#N)cc1`, the growth falls from 106% to 52.4%.

Compared with `CCCCc1ccc(C(O)(CCN2CC3CCC(CC3)C2)c2ccccc2)cc1` (centres undefined), `CCCCc1ccc(NC(=O)C(F)(F)F)cc1` is higher in growth: 91.9% for the first, 106% for the second.

`CC(C)NCC(O)COc1ccc(CCOCC2CC2)cc1` (centres undefined) and `O=c1nc(NO)[nH]c(=O)n1Cc1ccc(F)cc1` are the same in growth: 112% for the first, 112% for the second.

Compared with `O=C(O)CCN1CCN(c2cccc(Cl)c2)CC1`, `O=C1C(Cl)=C(NCCCN2CCOCC2)C(=O)c2ccccc21` is lower in growth: 122% for the first, 96.4% for the second.

First: COc1ccc(/C=C2\CN(Cc3cn(CCCNc4ccnc5cc(Cl)ccc45)nn3)C/C(=C\c3ccc(OC)cc3)C2=O)cc1
Second: Cn1c2c(cc(S(=O)(=O)c3ccccc3)c1=O)CCc1c-2cnn1-c1cccc(Cl)c1
The growth of the first is lower: 68.7% for the first, 98.1% for the second.

First: O=C1OCC2=C1C(c1ccc3c(c1)OCO3)CC(=O)N2c1cccc(Cl)c1 (centres undefined)
Second: Cc1nn(-c2ccccc2)c2nc3nc4c(c(N)c3c(-c3ccc(Cl)cc3)c12)CCC4
The growth of the first is lower: 109% for the first, 111% for the second.

Going from `C[C@@H](Oc1cc(-c2cnn(C3CC4(CNC4)C3)c2)cnc1N)c1c(Cl)ccc(F)c1Cl` to `Cc1cc(=O)c2c(C)ccc(C)c2[nH]1`, the growth rises from 63.2% to 169%.

First: CCOC(=O)C(CC(c1ccccc1)N1CCCCC1)[N+](=O)[O-] (centres undefined)
Second: CCN(CC)CCCNc1ccc(C)c2sc3ccccc3c(=O)c12
The growth of the first is lower: 53.3% for the first, 68.5% for the second.

Work on `O=c1onc(-c2ccccc2)c2ccccc12` yielded a growth of 113%.
